# In PubChem BioAssay AID371 (SRMLSC, 2006):
# About 280 (8.5%) of roughly 3,300 compounds were called active. This excerpt belongs to a sample that is enriched for actives. Values without a mark were called inactive.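 How the source made its calls: active means mean growth inhibition over the two runs of 50% or more; inactive means mean growth inhibition under 50%.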
# Assay: A549 NSCLC cell proliferation inhibitors – ATP luminescence, human non-small cell lung line, primary screen (AID 371);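 further: compound exposure lasted 72 h before the ATP read; 0% = untreated cell signal and 100% = no luminescence left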
# Details: at 10 µM, hits give high values
row,Structure (SMILES),growth inhibition
1,CN1CCN(CCCCOc2ccc(F)cc2)CC1,3.19%
2,CNCCC=C1c2ccccc2CCc2ccccc21,79.8% (active)
3,Clc1ccc(Cn2c(CN3CCCC3)nc3ccccc32)cc1,29.6%
4,O=C(c1cccc(Cl)c1)N1CCN(C(=O)c2ccccc2F)CC1,0.26%
5,CC1C[C@@]2(NC(=O)NC2=O)C(C)CN1C (stereo partly specified),2.94%
6,OC1(c2cccc(C(F)(F)F)c2)CCN(c2ncnc3c2[nH]c2ccccc23)CC1,92.4% (active)
7,C=CCOc1nc(-c2ccncc2)nc2ccccc12,18.5%
8,CCOC(=O)C(C)Oc1nc(Oc2ccccc2)nc(N(C)C)n1 (stereo unspecified),6.36%
9,CC1=C(C(=O)Nc2ccccc2)C(c2ccncc2)C(C#N)=C(SCC(=O)NC(C)C)N1 (stereo unspecified),6.59%
10,CC(C)C1C(C#N)=C(N)Oc2n[nH]c(C(C)(C)C)c21 (stereo unspecified),-3.11%
11,c1cc(-c2nnc3sc(C4CCCCC4)nn23)ccn1,-0.46%
12,Cc1ccc(Cn2ncc3c(N4CCN(c5ccc(C)cc5)CC4)ncnc32)cc1,30.8%
13,CCOC(=O)C1=C(c2ccccc2)NC(SCC(=O)Nc2ccccc2C)=C(C#N)C1c1ccco1 (stereo unspecified),38.8%
14,COC(=O)CSC1=C(C#N)C(=O)NC2(CCCCC2)S1,7.6%
15,COc1ccc(C2N3CC4(C)CN2CC(C)(C3)C4O)cc1OC (stereo unspecified),0.13%
16,Cc1nn(CC(=O)NCCN2CCOCC2)c(=O)c2ccccc12,1.62%
17,Cc1cc(=O)oc(C)c1C(=O)NCC(C)C,-13.9%
18,c1ccc(SCc2nc3ccccc3[nH]2)nc1,6.85%
19,Nc1nnc(Cc2ccc(Cl)c(Cl)c2)s1,18.2%
20,Cc1cn([C@H]2C[C@H](N=[N+]=[N-])[C@@H](CO)O2)c(=O)[nH]c1=O,7.02%
21,CN=C(c1ccco1)n1c(=S)nc(-c2ccco2)n(C)c1=S,5.55%
22,O=C1OC2CCC1(c1ccccc1)C2 (stereo unspecified),-2.09%
23,c1ccc(-c2nnc3sc(Cc4cccs4)nn23)cc1,21.9%
24,COCCCNC(=O)c1c(N)n(/N=C/c2cccnc2)c2nc3ccccc3nc12,4.43%
25,O=CNC(=O)c1ccccc1C(=O)O,-1.48%
26,Nc1nc(Cl)nc2c1ncn2[C@@H]1O[C@H](CO)[C@@H](O)[C@H]1O,33.3%

row,Structure (SMILES),growth inhibition
1,Cc1ccc(-n2ncc3c(NCc4cccnc4)ncnc32)c(C)c1,30.4%
2,Cc1nc(N2CCOCC2)c(C#N)c2c1COC(C)(C)C2,12.7%
3,CCOc1ccc(S(=O)(=O)N(C)CCO)cc1-c1nc2c(C(C)(C)C)nn(C)c2c(=O)[nH]1,22%
4,O=C(Nc1ccc(N2CCN(C(=O)c3ccccc3)CC2)c(Cl)c1)c1ccc(Br)o1,64.9% (active)
5,CCSC1=C(C#N)C(c2cccs2)C(C(=O)OC)=C(C)N1 (stereo unspecified),30.4%
6,CN(C)c1ccc(C=NCC2(O)CCOC(C)(C)C2)cc1 (stereo unspecified),-1.1%
7,COc1cccc(C(=O)OCCN(C)C(C)(C)C)c1,0.03%
8,c1ccc2c(c1)[nH]c1c(N3CCC4(CC3)OCCO4)ncnc12,34%
9,c1ccc(CN2CCN(c3nc(-c4ccccn4)nc4ccccc34)CC2)cc1,60% (active)
10,CC(=O)O[C@]1(C(C)=O)CC[C@H]2[C@@H]3C=C(C)C4=CC(=O)CC[C@]4(C)[C@H]3CC[C@@]21C,34.5%
11,Cc1ccc2[nH]c3c(N4CCCCCC4)ncnc3c2c1,72.1% (active)
12,CCCc1cc(C(=O)Cc2ccc(F)cc2)c(O)cc1O,89.5% (active)
13,CCc1oc2ccccc2c1C(=O)c1cc(Br)c(O)c(Br)c1,67.4% (active)
14,Cc1ccnc(N2CCN(c3c4c(c(C#N)c5nc6ccccc6n35)CCC4)CC2)c1,7.43%
15,c1ccc2[nH]c(-c3cscn3)nc2c1,5.76%
16,COc1ccc2c(c1)[nH]c1c(=O)n(CCN(C)C)cnc12,4.43%
17,CN(C)CCCN1c2ccccc2Sc2ccc(C(F)(F)F)cc21,90.7% (active)
18,COc1cccc(OC)c1-c1nn2c(-c3ccccc3Cl)nnc2s1,21%
19,CC(C)(C)NCC(=O)c1c[nH]c2ccccc12,-2.93%
20,CC1CCN(c2[nH]c(=S)c(C#N)c3c2CCCC3)CC1,56% (active)
21,COc1ccc(C2/C(=C(\O)c3ccc4c(c3)OCCO4)C(=O)C(=O)N2CCCN(C)C)cc1 (stereo unspecified),-19.3%
22,CCOCCSc1nc2c(c(=O)[nH]c(=O)n2C)n1CCCc1ccccc1,20.2%
23,c1ccc2c(c1)[nH]c1c(N3CCSCC3)ncnc12,33.6%
24,Cc1cccc(C)c1OCC(=O)Nc1cccc(-c2nnc(-c3ccccc3)o2)c1,53% (active)
25,CC(=O)O[C@]1(C(C)=O)CC[C@H]2[C@@H]3C=C(Cl)C4=CC(=O)CC[C@]4(C)[C@H]3CC[C@@]21C,52.6% (active)
26,CCCCSc1nc(O)c(C2OC(=O)c3c2ccc(OC)c3OC)c(=O)n1C (stereo unspecified),4.34%

row,Structure (SMILES),growth inhibition
1,N/C(CCCN1CCCCC1)=N/O,-8.24%
2,Cc1ccc(C2/C(=C(/O)c3ccc(OC(C)C)cc3)C(=O)C(=O)N2CCN2CCOCC2)cc1 (stereo unspecified),-0.89%
3,CC1(C)Cc2c(c(N3CCCCC3)[nH]c(=S)c2C#N)CS1,4.02%
4,OCCNC1=NCCN1,-1.49%
5,COCCCn1c2nc3ccccc3nc2c2c(=O)n(CC3CCCO3)cnc21 (stereo unspecified),3.37%
6,CC(C)N1CCc2c(sc(N)c2C#N)C1,17.2%
7,CCOC(=O)c1c(C(F)(F)C(F)(F)C(F)(F)C(F)(F)F)n[nH]c1C,91.1% (active)
8,CC[C@]1(O)CC2CN(CCc3c([nH]c4ccccc34)[C@@](C(=O)OC)(c3cc4c(cc3OC)N(C=O)[C@H]3[C@@](O)(C(=O)OC)[C@H](OC(C)=O)[C@]5(CC)C=CCN6CC[C@]43[C@@H]65)C2)C1 (stereo partly specified),59.6% (active)
9,COc1ccccc1N=Cc1nc(-c2ccccc2)oc1OC(C)=O,51.8% (active)
10,CCOC(=O)CC1=C(C(=O)OCC)C(c2cc(OC)c(OC)cc2OC)C(C#N)=C(N)O1 (stereo unspecified),-5.45%
11,CC(C)(C)c1nnc2sc(SCC(=O)c3ccccc3)nn2c1=O,-7.24%
12,CCN(CC)C(=O)CSc1nc2ccccc2c(=O)n1CC1CCCCC1,59.2% (active)
13,CCN(CC)CCN1C(=O)C(O)=C(C(=O)c2cc3ccccc3o2)C1c1cccnc1 (stereo unspecified),-1.01%
14,O=C1CC(c2ccco2)CC(O)=C1C=Nc1cc(Cl)ccc1O (stereo unspecified),52.3% (active)
15,CN1C(=S)SC(N(O)C(=O)Nc2ccccc2)C1(C)C (stereo unspecified),8.85%
16,CCc1nc2n[nH]c(N)c2c2c1CSC(C)(C)C2,12.5%
17,COC(=O)c1ccc(Oc2nc3ccccc3n3c(C)nnc23)cc1,-4%
18,CCCCC(C(=O)O)C(C)CC(=O)Nc1cccc(C(=O)O)c1 (stereo unspecified),-1.54%
19,CCCn1c(SCC#N)nc2c(c1=O)C1(CCCC1)Cc1ccccc1-2,21.2%
20,COc1ccc(C2=Nn3c(nnc3-c3ccccn3)SC2)cc1OC,3.8%
21,Nc1c(Br)cc2oc(-c3ccccc3)nc2c1Br,31.4%
22,C=C1C2(C(=O)Nc3nccs3)CCC(C2)C1(C)C (stereo unspecified),5.39%
23,O=c1[nH]nc2n1CCCCC2,2.49%
24,CCc1nnc(NC(=O)CSc2nc(C)c3c(c2C#N)CCCC3)s1,47.6%
25,CC1CN(C2CCN(S(=O)(=O)c3ccc4ccccc4c3)CC2)CC(C)O1 (stereo unspecified),8.58%
26,CCCOc1cccc(C2C(C(=O)c3ccc(C)o3)=C(O)C(=O)N2CCCN(C)C)c1 (stereo unspecified),2.48%

row,Structure (SMILES),growth inhibition
1,CCC(NC(=O)Nc1nccs1)(C(F)(F)F)C(F)(F)F,2.27%
2,Cc1c(C)n(C(=O)CSc2nccn2C)c2ccccc12,-7.69%
3,COc1ccc([C@@H]2Sc3ccccc3N(CCN(C)C)C(=O)[C@@H]2OC(C)=O)cc1,15.1%
4,Oc1c(Cl)cc(Cl)cc1Sc1cc(Cl)cc(Cl)c1O,82.9% (active)
5,CCCC1C2C(=O)N(c3ccccc3OC)C(=O)C2ON1c1ccccc1 (stereo unspecified),5.99%
6,CNCCCN1c2ccccc2CCc2ccccc21,39.1%
7,CCOC(=O)CNC(=O)CCCCCC(=O)NCC(=O)OCC,-12.7%
8,C=CCOC(=O)C1=C(C)NC(SCC(=O)Nc2ccc(C)c(Cl)c2)=C(C#N)C1c1ccco1 (stereo unspecified),84.2% (active)
9,Cc1ccc(S(=O)(=O)N2CCN(c3nc(C(C)C)c4c(c3C#N)CC(C)(C)OC4)CC2)cc1,29.3%
10,COCCNC(=O)c1c(N)n(/N=C/c2cccs2)c2nc3ccccc3nc12,6.53%
11,CCNC(=O)c1cc2c(=O)n3cccc(C)c3nc2n(CCc2ccccc2)c1=N,70.5% (active)
12,O=C(NCc1cccnc1)/C(=N\O)c1ccccc1,0.76%
13,COc1ccc(NC(=O)CSC2=C(C#N)C(c3ccco3)C3=C(CCCC3=O)N2)c(OC)c1 (stereo unspecified),10.5%
14,Cc1cc(C)n(CC2CC(=O)N(c3ccc(F)c(Cl)c3)C2=O)n1 (stereo unspecified),1.52%
15,CC(C)CN1C(=O)NC(NC(=O)c2cccnc2)(C(F)(F)F)C1=O (stereo unspecified),-0.36%
16,COc1ccc(/C(O)=C2/C(=O)C(=O)N(CCN3CCOCC3)C2c2ccccn2)cc1 (stereo unspecified),7.6%
17,Cc1cccc(-n2ncc3c(NCc4ccco4)ncnc32)c1,63% (active)
18,CCCCc1ccc(NC(=O)CSC2=C(C#N)C(c3ccco3)C3=C(CCCC3=O)N2)cc1 (stereo unspecified),57.6% (active)
19,COCCCNc1nc2c(c(=O)n(C)c(=O)n2C)n1Cc1cccc(OC)c1,33.1%
20,CCCCOc1ccc(CSC(CC(=O)O)C(=O)O)cc1 (stereo unspecified),-2.76%
21,Cc1ccc2[nH]c3c(c2c1)CN(C(=O)CN1CCN(c2ccccn2)CC1)CC3,15.6%
22,COc1ccc(C(=O)N2CCCC(c3ccccc3)C2)cc1 (stereo unspecified),19%
23,COC(=O)c1ccc(Cn2c(O)c(N=O)c3ccccc32)o1,8.55%
